FLuc counter – counter-screen for miR-21 project: firefly luciferase inhibitors or activators. Potency, µM (doses to about 57.5 µM), for inactives: top-dose activity change, negative = inhibition, hits mostly inhibitors. purified FLuc, Km substrates, luminescence inhibition. AID 588342. 6.9% of 360,000 active. P08659;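 also: plate controls were vehicle for no effect and reference inhibitor for full effect; nearly all actives have a fitted effect of over 55% in size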
Target sequence (P08659 whole entry, looked up): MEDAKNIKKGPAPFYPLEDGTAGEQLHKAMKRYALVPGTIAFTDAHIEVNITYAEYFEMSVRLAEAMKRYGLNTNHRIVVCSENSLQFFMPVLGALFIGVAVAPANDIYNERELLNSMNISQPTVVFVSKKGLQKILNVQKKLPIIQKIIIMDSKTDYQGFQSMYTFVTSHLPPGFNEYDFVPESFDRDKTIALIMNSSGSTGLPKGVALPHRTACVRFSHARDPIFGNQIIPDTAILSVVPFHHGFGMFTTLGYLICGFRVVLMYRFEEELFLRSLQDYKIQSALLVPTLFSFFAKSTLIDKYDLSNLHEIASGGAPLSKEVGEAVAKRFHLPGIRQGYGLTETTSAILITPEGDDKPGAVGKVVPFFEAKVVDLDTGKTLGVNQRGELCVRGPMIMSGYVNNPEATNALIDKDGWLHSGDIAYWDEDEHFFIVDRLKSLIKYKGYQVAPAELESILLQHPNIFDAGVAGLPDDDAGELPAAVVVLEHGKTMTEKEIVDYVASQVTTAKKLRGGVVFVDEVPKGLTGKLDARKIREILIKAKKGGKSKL
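Purified P. pyralis luciferase, 10 nM final, with Km-level 10 uM D-luciferin and 10 uM ATP in 50 mM Tris acetate pH 7.5, 10 mM Mg acetate, 0.01% Tween-20, 0.05% BSA; 6-point qHTS titration about 60 µM downward; luminescence read.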
SMN2 splice up – SMN2 splice variant enhancement; HEK293 SMN2-luciferase splicing reporter, luminescence, 30-36 h; AID 1458; Potency, µM (doses to about 46.1 µM), for inactives: at the top dose activity change, positive = activation, actives largely listed as activators; 2.8% of 210,000 active; also: % of control where 0% means no effect; nearly all actives have a fitted effect of over 55% in size
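qHTS luciferase splicing reporter: luminescence rises when SMN2 exon 7 is included in transfected HEK293 cells. Compound exposure lasted 30-36 h at 37C, with 4.5 mM final sodium butyrate as control, followed by a ONE-Glo read.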
NPC1 prom act – activates the NPC1 promoter | AID 485313 | Huh7 NPC1 promoter luciferase reporter, 24 h | 2.4% of 320,000 active | Potency, µM (titrated, usually from 9.22 µM), inactives show top-dose activation, usual class: activators; also: % of control where 0% means no effect; nearly all actives have a fitted effect of over 60% in size
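NPC1 promoter–luciferase Huh7 cells; 24 h compound; luminescence.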
Rab9 promoter act – activators of Rab9 promoter; Potency, µM (titrated, usually from 9.22 µM), without a hit: top-dose activation, negative = inhibition, hits mostly activators; Huh7 Rab9 promoter-luciferase reporter, luminescence, 24 h; AID 485297; 2.8% of 320,000 active; also: % of control where 0% means no effect; nearly all actives have a fitted effect of over 60% in size
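Luminescence read-out: Huh7 cells stably expressing Rab9-luciferase, treated 24 h with compound at 37 °C, then lysed with luciferase reagent for 10 min at ambient before reading.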
Luc counter – Kinase-Glo luciferase inhibition (counter-screen) | AID 1379 | 0.28% of 200,000 active | Potency, µM (doses to about 38.3 µM), for the others: at the highest dose activity change, negative = inhibition, actives largely listed as inhibitors | Q27757 | Kinase-Glo luciferase, ATP luminescence, 8 min; also: % is scaled to controls: 0 for no effect and ±100 for the full control effect; nearly all actives have a fitted effect of over 60% in size
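Inhibition of Kinase-Glo luciferase light generation was assessed at 10 uM ATP in pH 7.2 imidazole buffer, with luminescence measured after eight minutes at ambient temperature.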
* hit, by the source's call; ? = inconclusive; · = no result given; [ ] = another dose, or the depositor's remark. A selection: hits, their analogues and other compounds. The true share with any hit is near 7.3%. Calls follow the shape of the dose curve; as a rule, active = well fitted curve in the direction sought with a large enough effect; inconclusive = small, poorly fitted or top-dose-only effect, or another doubt; inactive = no such curve, though single readings can be large; an effect the other way counts as inactive or inconclusive. Potency is read from the fitted curve at half-maximal effect.

SMILES | FLuc counter | SMN2 splice up | NPC1 prom act | Rab9 promoter act | Luc counter
O=C(NCc1ccco1)c1sc2ccccc2c1Cl | 21.3µM* | ? | 26.4% | ? | 1.0%
COc1ccc(NC(=O)c2sc3nc(C)c(C(=O)Nc4ccc(C)cc4C)c(-c4sccc4C)c3c2N)cc1 | -0.2% | 1.0% | · | · | ·
CCn1c2ccccc2c2cc(NC(=O)c3ccco3)ccc21 | ? | 10.4% | 6.4% | 8.3% | 1.7%
O=C(Nc1ccc2c(c1)OCCO2)c1cccs1 | 5.36µM* | 6.31µM* | 2.82µM* | 1.58µM* | ?
COc1cccc2c(=O)c(C(=O)NCc3cccs3)c[nH]c12 | 9.53µM* | ? | ? | 3.55µM* | -2.7%
Cc1ccc(C2Nc3cc(C)c(C)cc3-n3c(-c4ccccc4)c4c(=O)n(C)c(=O)n(C)c4c32)o1 (centres undefined) | -11.0% | · | · | · | ·
CCN(CC)c1ccc(NS(=O)(=O)c2cc3[nH]c(=O)c(=O)[nH]c3cc2C)c(C)c1 | -4.5% | · | · | · | ·
O=C(CCc1nnc(-c2ccc(-c3ccccc3)cc2)o1)N1CCCCC1 | 13.5µM* | · | ? | ? | ·
CCN1C(=O)/C(=C/N2CCc3ccccc3C2)SC1=S | 23.9µM* | · | ? | ? | ·
O=C(O)[C@H]1CCCC[C@@H]1c1c2ccc(=O)c(O)c-2oc2c(O)c(O)ccc12 | · | -2.2%[9.22 µM] | · | · | -4.4%[7.66 µM]
O=C(NCCN1CCOCC1)c1ccc(Cc2nc3ccccc3[nH]2)cc1 | · | · | · | · | -5.0%
CN(C)c1ccc(N=Nc2ccccc2C(=O)OCC(=O)Nc2ccccc2C(F)(F)F)cc1 | 9.53µM* | 26.5% | -1.4% | 24.4% | -5.0%
COc1ccc(-c2cc(C(=O)Nc3nc4ccccc4s3)c3ccccc3n2)cc1OC | 16.9µM* | -34.5% | -1.7% | -0.5% | -3.5%
CCN(CC)CCCC(C)NC(=O)c1ccc(-n2c(=O)c(=O)[nH]c3ccccc32)cc1 (centres undefined) | · | · | · | · | -0.6%
COc1cccc(CNc2ccc(N3CCCCC3)cc2)c1OC | ? | -4.9% | ? | 24.0% | -3.1%
COc1ccc(-n2cnc3cc(N)ccc32)cc1 | ? | 14.1µM* | 25.8% | 19.8% | -2.1%
COc1cc(-c2cc(C(=O)N3CCN(c4ccccn4)CC3)c3ccccc3n2)cc(OC)c1OC | -0.3% | 18.2% | -3.7% | -6.1% | -3.8%
O=C(NNC1=NS(=O)(=O)c2ccccc21)c1ccc(Cl)cc1 | 3.38µM* | -5.4% | ? | ? | 3.4%
CC(=O)CSc1ccc(-c2nc3ccccc3[nH]2)cn1 | 4.26µM* | · | 0.562µM* | 0.708µM* | ·
O=C(Nc1ccc(-c2nc3cc(NC(=O)c4ccccc4F)ccc3o2)cc1)c1ccccc1F | -2.5% | · | · | · | ·
C=C(C)Cn1c(SCC(=O)Nc2cccc(C)c2)nc2sc3c(c2c1=O)CCCC3 | 0.4% | -18.5% | · | · | ·
COc1ccc(-c2nc(SCC(=O)Nc3cccc(C(C)=O)c3)n[nH]2)cc1 | 6.75µM* | · | · | · | ·
Cc1cccc(N(C)C(=O)CCNS(=O)(=O)c2ccc3c(c2)CCN3C(=O)C2CC2)c1 | 5.3% | · | · | · | ·
CC1CCN(S(=O)(=O)c2ccc3c(c2)N(CC(=O)NCCN(C)C)C(=O)CO3)CC1 | -0.9% | -1.7% | · | · | ·
Brc1ccccc1/C=N/N1CCCCC1 | -19.7% | · | -0.6% | -4.6%[1.84 µM] | ·
SMILES | FLuc counter | SMN2 splice up | NPC1 prom act | Rab9 promoter act | Luc counter
CC(C)c1ccc(C(=O)CSc2ncn[nH]2)cc1 | 9.53µM* | 28.5% | ? | ? | 1.6%
O=C(NCCC1=CCCCC1)NC12CC3CC(CC(C3)C1)C2 | 3.38µM* | -12.3% | 0.631µM* | 0.891µM* | 1.4%
O=C(Nc1ccncc1)c1cccc(F)c1 | 2.2% | 3.6% | 0.4% | -1.4% | 4.4%
COc1ccc(Br)cc1CNC(=O)CCSCc1ccc(Cl)cc1 | -17.0% | · | · | · | ·
O=C(NCc1ccccc1)c1csc2c1CCCCC2 | -4.9% | -14.9% | 0.1% | 7.9% | ?
Cc1ccc(NC(=O)c2nc(S(C)(=O)=O)ncc2N(Cc2ccccc2)Cc2ccco2)c(C)c1 | 3.5% | · | · | · | ·
CCNC(=O)COc1ccc(-c2ccccc2)cc1 | 19µM* | ? | ? | ? | -4.0%
O=C(CSc1ncnc2scc(-c3ccccc3)c12)Nc1ccc(C(=O)O)cc1 | 21.3µM* | · | -40.2% | 9.1% | ·
COc1ccc2nc(NC(=O)c3ccccc3[N+](=O)[O-])sc2c1 | ? | · | 27.1% | ? | ·
